Test results published in the supplement of paper PMC6555819.

Experiments:
Assay in all cases: PBM binding z-score (relative to random genomic background probes); higher = stronger binding; sequences stand for … in GC…GCGATTGACAGCGTAGAATGAAGG
[1] = tested on: FXR:RXRa (NR concentration 270 nM, RXRa partner concentration 90 nM)
Method in brief: (§1)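 Binding buffer was PBS pH 7.4 with 2% milk, 0.02% Triton X-100, 1 mM DTT, 0.2 mg/mL BSA and 0.4 mg/ml salmon testes DNA. In it, ligand-free nuclear receptor dimers were incubated 1 h on custom Agilent 4×180K protein-binding microarrays carrying double-stranded probes. Antibodies against each partner (one per run) detected binding, and z-scores were calculated against random background probes after regression normalization of scanned fluorescence.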

[2] = tested on: LXRa:RXRa (NR concentration 270 nM, RXRa partner concentration 90 nM)
Method in brief: as §1

[3] = tested on: LXRa homodimer (NR concentration 270 nM)
Method in brief: as §1

[4] = tested on: LXRb:RXRa (NR concentration 270 nM, RXRa partner concentration 90 nM)
Method in brief: as §1

[5] = tested on: LXRb homodimer (NR concentration 270 nM)
Method in brief: as §1

[6] = tested on: PPARa:RXRa (NR concentration 270 nM, RXRa partner concentration 90 nM)
Method in brief: as §1

[7] = tested on: PPARg:RXRa (NR concentration 180 nM, RXRa partner concentration 90 nM)
Method in brief: as §1

[8] = tested on: PPARg:RXRa 270nM:90nM, anti-RXR (NR concentration 270 nM, RXRa partner concentration 90 nM)
Method in brief: as §1

[9] = tested on: PPARg:RXRa 30nM:10nM, anti-RXR (NR concentration 30 nM, RXRa partner concentration 10 nM)
Method in brief: as §1

[10] = tested on: PPARg:RXRa 90nM:30nM, anti-RXR (NR concentration 90 nM, RXRa partner concentration 30 nM)
Method in brief: as §1

[11] = tested on: PPARg:RXRa DBDmut IVT, anti-RXR (DBD mutation: RXRa K156A/R161A, NR concentration 270 nM, RXRa partner concentration 90 nM)
Method in brief: as §1

[12] = tested on: PPARg:RXRa IVT, anti-PPARg (NR concentration 270 nM, RXRa partner concentration 90 nM)
Method in brief: as §1

[13] = tested on: PPARg DBDmut:RXRa IVT, anti-PPARg (DBD mutation: PPARg1 K132A/R137A, NR concentration 270 nM, RXRa partner concentration 90 nM)
Method in brief: as §1

[14] = tested on: PPARg DBDmut IVT, anti-PPARg (DBD mutation: PPARg1 K132A/R137A, NR concentration 270 nM)
Method in brief: as §1

[15] = tested on: PPARg homodimer (NR concentration 180 nM)
Method in brief: as §1

[16] = tested on: PXR:RXRa (NR concentration 270 nM, RXRa partner concentration 90 nM)
Method in brief: as §1

[17] = tested on: PXR homodimer (NR concentration 270 nM)
Method in brief: as §1

[18] = tested on: RARa:RXR (NR concentration 270 nM, RXRa partner concentration 90 nM)
Method in brief: as §1

[19] = tested on: RARa homodimer (NR concentration 270 nM)
Method in brief: as §1

[20] = tested on: RARb:RXRa (NR concentration 270 nM, RXRa partner concentration 90 nM)
Method in brief: as §1

| Sequence | PBM binding z-score [1] | PBM binding z-score [2] | PBM binding z-score [3] | PBM binding z-score [4] | PBM binding z-score [5] | PBM binding z-score [6] | PBM binding z-score [7] | PBM binding z-score [8] | PBM binding z-score [9] | PBM binding z-score [10] | PBM binding z-score [11] | PBM binding z-score [12] | PBM binding z-score [13] | PBM binding z-score [14] | PBM binding z-score [15] | PBM binding z-score [16] | PBM binding z-score [17] | PBM binding z-score [18] | PBM binding z-score [19] | PBM binding z-score [20] |
| --- | --- | --- | --- | --- | --- | --- | --- | --- | --- | --- | --- | --- | --- | --- | --- | --- | --- | --- | --- | --- |
| CCTAGTTGGTCAGGAGGTGACACACCGGATATGA | 0.076 | 0.0334 | 0.0506 | 0.214 | -0.0582 | 1.17 | 1.04 | 1.33 | 0.0174 | 0.666 | 0.676 | 2.36 | 0.321 | -0.109 | 1.41 | 0.171 | 0.895 | 0.496 | 0.818 | 1.25 |
| GGAACGAGGGCATACGAGTTGATAGCATGGCGAT | 1.33 | 0.61 | -0.418 | -0.0696 | -0.795 | 1.25 | 1.28 | 0.666 | 0.135 | 0.26 | 2.9 | 1.74 | 0.174 | -0.54 | 0.0813 | 3.18 | 0.351 | 0.371 | -0.394 | 1.7 |
| TCTTGTAGATCATAGGTTAAGAAAGCCGAAGCCT | 1.15 | 0.999 | -0.0576 | 0.991 | 0.0364 | 2.8 | 4.38 | 5.93 | 4.93 | 6.23 | 1.8 | 1.96 | 0.499 | 1.11 | 0.856 | 0.84 | -0.184 | 1.37 | 0.366 | 0.882 |
| CCTTCTGGGCCAAAAAGGTCATTGATGCCGATAA | 3.46 | 4.33 | 2.97 | 3.9 | 0.645 | 4.48 | 2.52 | 3.9 | 1.16 | 2.59 | 3.91 | 3.68 | -0.102 | -0.685 | 3.67 | 4.74 | 4.12 | 5.1 | 1.14 | 3.83 |
| GCTAGCAGGCCATTCGGGTCACTCAATGACGGGC | 1.03 | 0.603 | -0.377 | 0.577 | -1.07 | 1.9 | 0.695 | 0.555 | -0.392 | 0.105 | 1.31 | 1.58 | -0.52 | -0.659 | 0.0772 | 1.83 | 1.45 | 1.71 | -0.872 | 1.96 |
